Laboratory results reported in PubChem BioAssay (NCATS).
Inconclusive results are not listed. Where a call stands in place of a potency, no number is given. The source made the active and inactive calls. Calls follow the shape of the dose curve; as a rule, active = well fitted inhibition curve with a large enough effect; inconclusive = small, poorly fitted or top-dose-only effect; inactive = no such curve, though single readings can be large or run the other way.

What was measured:
[1] = tested on: Zika virus NS2B-NS3 protease (unlinked complex); assay: Primary screen GU Rhodamine qHTS for Zika virus inhibitors: Unlinked NS2B-NS3 protease assay (AID 1347159); also: nearly all actives have a fitted effect of over 60% in size
How it was run: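 Compounds, tested up to 114 microM, were incubated for 15 minutes with 25 nM unlinked NS2B-NS3 protease at pH 8.0. Cleavage of 1.5 microM Rhodamine110 substrate was then followed by fluorescence for 15 minutes.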

[2] = tested on: Zika virus NS2B-NS3 protease (linked construct); assay: Primary screen NINDS Rhodamine qHTS for Zika virus inhibitors (AID 1347160); also: nearly all actives have a fitted effect of over 55% in size
How it was run: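 Percent inhibition, normalized to uninhibited and enzyme-free controls, is fitted to a 4-parameter Hill equation. Fluorescence change comes from a 15-min cleavage of 1.5 microM bis-peptide Rhodamine110 substrate by 25 nM linked NS2B-NS3 at room temperature.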

Structure (SMILES) | Potency [1] | Potency [2]
Cc1nc(-c2cccnc2)sc1C(=O)Nc1ccccc1-c1cn2c(CN3CCOCC3)csc2n1 | inactive | inactive
C[C@@H]1C[C@@H](O)[C@@]23CO[C@]2(CO)CCC[C@@H]3[C@@]12C[C@@H](c1ccoc1)OC2=O | inactive | inactive
CC1=C(CO)C2(C)CCCC(C)(C)C2C(O)C1O (stereo not drawn) | inactive | inactive
CC1=C2C[C@@]3(C)[C@@H](CCC[C@@H]3C)C[C@@]2(O)OC1=O | inactive | inactive
